From PubChem BioAssay (NCI)
About 83,000 compounds went through this panel and 20% of them were active in at least one assay; those are over-represented in the sample as a whole.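 Single-concentration screen, 48 h exposure, 96-well plates. Endpoint: percent growth. Below 10 = active.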 Calls of active or inactive are those of the source.

Experiments:
Test in all cases: NCI-60 one-dose screen, 48 h (100 = growth as untreated, 0 = no growth, -100 = all killed)
Conditions in all cases: 10 µM unless noted
DU-145 prostate = test system: DU-145 prostate
K-562 leukemia = test system: K-562 leukemia
MALME-3M melanoma = test system: MALME-3M melanoma
MDA-MB-231 breast = test system: MDA-MB-231 breast
RXF 393 renal = test system: RXF 393 renal
SF-268 CNS = test system: SF-268 CNS
SF-295 CNS = test system: SF-295 CNS
SF-539 CNS = test system: SF-539 CNS
UACC-257 melanoma = test system: UACC-257 melanoma
M14 melanoma = test system: M14 melanoma
HCT-15 colon = test system: HCT-15 colon
HT29 colon = test system: HT29 colon
SNB-75 CNS = test system: SNB-75 CNS
SNB-19 CNS = test system: SNB-19 CNS
U251 CNS = test system: U251 CNS
PC-3 prostate = test system: PC-3 prostate
UACC-62 melanoma = test system: UACC-62 melanoma
LOX IMVI melanoma = test system: LOX IMVI melanoma
SK-MEL-28 melanoma = test system: SK-MEL-28 melanoma
SK-MEL-5 melanoma = test system: SK-MEL-5 melanoma

Measured: growth

COc1ccc(-c2nc(-c3cn(C)c4ncccc34)cs2)cc1
inactive: DU-145 prostate 15.2% [100 µM] | K-562 leukemia 11% [100 µM] | MDA-MB-231 breast 15.9% [100 µM] | SF-268 CNS 23.4% [100 µM] | UACC-257 melanoma 17.5% [100 µM] | SNB-19 CNS 23.2% [100 µM] | SK-MEL-28 melanoma 37.9% [100 µM]
active: MALME-3M melanoma -54.9% [100 µM] | RXF 393 renal -12.6% [100 µM] | SF-295 CNS -25.5% [100 µM] | SF-539 CNS -67.2% [100 µM] | M14 melanoma -69.6% [100 µM] | HCT-15 colon -1.17% [100 µM] | HT29 colon -63.2% [100 µM] | SNB-75 CNS -3.6% [100 µM] | U251 CNS 3.9% [100 µM] | PC-3 prostate -28.2% [100 µM] | UACC-62 melanoma -20.1% [100 µM] | LOX IMVI melanoma -47.1% [100 µM]

C[C@]1(O)CC(=O)[C@]2(O)C3=C(C=C[C@]2(O)C1)C(=O)c1c(O)cccc1C3=O
active: DU-145 prostate -82.3% | K-562 leukemia 5.36% | MALME-3M melanoma -96.7% | RXF 393 renal -85.3% | M14 melanoma -24.8% | HCT-15 colon -45.5% | HT29 colon 3.93% | SK-MEL-5 melanoma -53.7% | LOX IMVI melanoma -51.5% | SK-MEL-28 melanoma -37.4%
inactive: MDA-MB-231 breast 30.2% | SF-268 CNS 85.4% | SF-295 CNS 89.8% | SF-539 CNS 82.4% | UACC-257 melanoma 77.3% | SNB-75 CNS 20% | U251 CNS 72.4% | PC-3 prostate 72.8% | UACC-62 melanoma 16.5%

COc1ccc2[nH]cc(-c3nc(-c4c[nH]c5c(Cl)nccc45)cs3)c2c1
inactive: DU-145 prostate 32.6% | K-562 leukemia 19.3% | MALME-3M melanoma 65.8% | MDA-MB-231 breast 31.7% | RXF 393 renal 37.7% | SF-268 CNS 73% | SF-295 CNS 11.9% | SF-539 CNS 34.9% | HT29 colon 15.8% | SNB-75 CNS 54.1% | SNB-19 CNS 63.9% | U251 CNS 17.5% | PC-3 prostate 31% | UACC-62 melanoma 52% | LOX IMVI melanoma 13.2% | SK-MEL-28 melanoma 42%
active: UACC-257 melanoma -48.3% | M14 melanoma -26% | HCT-15 colon -16.1%

Cc1ccc(CNc2ccc3nc(CCC(C)C)[nH]c3c2)cc1
inactive: DU-145 prostate 101% | K-562 leukemia 79.2% | MALME-3M melanoma 90.9% | MDA-MB-231 breast 86% | RXF 393 renal 96% | SF-268 CNS 91.2% | SF-295 CNS 95.1% | SF-539 CNS 94.4% | UACC-257 melanoma 89.7% | M14 melanoma 96.2% | HCT-15 colon 79.5% | HT29 colon 92.4% | SNB-75 CNS 86.4% | U251 CNS 91.8% | PC-3 prostate 77.9% | SK-MEL-5 melanoma 97.8% | UACC-62 melanoma 90.7% | LOX IMVI melanoma 94.5% | SK-MEL-28 melanoma 98%

c1nc2ccc(-c3cc4ccc5[nH]ncc5c4c4c3CCCC4)cc2[nH]1
active: M14 melanoma 7.72%
inactive: DU-145 prostate 62.5% | K-562 leukemia 27.8% | MALME-3M melanoma 28.8% | MDA-MB-231 breast 81.6% | RXF 393 renal 62.6% | SF-268 CNS 71.1% | SF-295 CNS 67.9% | SF-539 CNS 48.7% | UACC-257 melanoma 59.1% | HCT-15 colon 94.8% | HT29 colon 58% | SNB-75 CNS 71.2% | U251 CNS 77.3% | PC-3 prostate 63.1% | SK-MEL-5 melanoma 67.4% | UACC-62 melanoma 31.9% | LOX IMVI melanoma 53.3% | SK-MEL-28 melanoma 41.7%

Cc1ccc(Cl)cc1NC(=O)c1sc2nc3c(cc2c1N)C(=O)CCC3
inactive: DU-145 prostate 77.4% | K-562 leukemia 33.6% | MALME-3M melanoma 81.1% | MDA-MB-231 breast 80% | RXF 393 renal 42.1% | SF-268 CNS 74.9% | SF-539 CNS 47.7% | UACC-257 melanoma 44.9% | M14 melanoma 62.9% | HCT-15 colon 45.9% | HT29 colon 28.8% | SNB-75 CNS 48% | U251 CNS 59.1% | PC-3 prostate 55.8% | SK-MEL-5 melanoma 27% | UACC-62 melanoma 53.1% | LOX IMVI melanoma 68.1% | SK-MEL-28 melanoma 67%
active: SF-295 CNS 4.01%

O=C(Nc1ccc(Cl)cc1)Oc1c(Cl)c(Cl)c(Cl)c(Cl)c1Cl
inactive: DU-145 prostate 97.9% | K-562 leukemia 89.9% | MALME-3M melanoma 93.7% | MDA-MB-231 breast 92.9% | RXF 393 renal 106% | SF-268 CNS 92.9% | SF-295 CNS 83.2% | SF-539 CNS 94.8% | UACC-257 melanoma 100% | M14 melanoma 96.8% | HCT-15 colon 94.5% | HT29 colon 96.1% | SNB-75 CNS 83.3% | SNB-19 CNS 98.1% | U251 CNS 98% | PC-3 prostate 89.4% | UACC-62 melanoma 81.3% | LOX IMVI melanoma 86.1% | SK-MEL-28 melanoma 105%

CSc1nn2c(-c3ccc4ccccc4c3)ccnc2c1C#N
active: SF-295 CNS 8.45% | M14 melanoma 5.19% | HT29 colon 2.83% | SNB-75 CNS -7.71% | U251 CNS 6.98%
inactive: DU-145 prostate 43% | K-562 leukemia 11.1% | MALME-3M melanoma 10.1% | MDA-MB-231 breast 27.3% | RXF 393 renal 19% | SF-268 CNS 45.3% | SF-539 CNS 26.3% | UACC-257 melanoma 63% | HCT-15 colon 15.4% | PC-3 prostate 45.8% | SK-MEL-5 melanoma 10.1% | UACC-62 melanoma 18.8% | LOX IMVI melanoma 21.7% | SK-MEL-28 melanoma 38.9%

CCN(CC)c1ccc(/C=N/NC(=O)Cc2ccc(Nc3ccnc(C(F)(F)F)c3)cc2)c(O)c1
active: M14 melanoma -18.3% | SNB-75 CNS 5.89% | LOX IMVI melanoma 6.64%
inactive: DU-145 prostate 18.3% | K-562 leukemia 23.1% | MALME-3M melanoma 15.5% | MDA-MB-231 breast 43% | RXF 393 renal 45.8% | SF-268 CNS 18% | SF-295 CNS 17.9% | SF-539 CNS 17.1% | UACC-257 melanoma 37.4% | HCT-15 colon 33.2% | HT29 colon 33.1% | SNB-19 CNS 30.9% | U251 CNS 25.7% | PC-3 prostate 53.3% | UACC-62 melanoma 20.6% | SK-MEL-28 melanoma 31.7%

Cc1nc2c(c(=O)[nH]1)C(c1ccccc1)c1ccc3ccccc3c1O2 (stereo not drawn)
inactive: DU-145 prostate 56.2% | K-562 leukemia 11.9% | MALME-3M melanoma 60.9% | MDA-MB-231 breast 46.6% | RXF 393 renal 27.6% | SF-268 CNS 38.2% | SF-295 CNS 22.8% | SF-539 CNS 14.5% | UACC-257 melanoma 34.5% | M14 melanoma 22.2% | HCT-15 colon 23.4% | HT29 colon 84.5% | SNB-75 CNS 13.1% | U251 CNS 26.1% | PC-3 prostate 19.7% | SK-MEL-5 melanoma 36.8% | UACC-62 melanoma 30.4% | LOX IMVI melanoma 35.2% | SK-MEL-28 melanoma 57.7%

Cc1ccc2c(-n3nc(C#N)c(C#N)c3N)cc(=O)[nH]c2c1
inactive: DU-145 prostate 94% | K-562 leukemia 76% | MALME-3M melanoma 78.2% | MDA-MB-231 breast 85.5% | RXF 393 renal 100% | SF-268 CNS 94.4% | SF-295 CNS 94% | SF-539 CNS 89.8% | UACC-257 melanoma 87.9% | M14 melanoma 84.9% | HCT-15 colon 87.9% | HT29 colon 93.7% | SNB-75 CNS 110% | U251 CNS 86.4% | PC-3 prostate 71.1% | SK-MEL-5 melanoma 93.5% | UACC-62 melanoma 80.2% | LOX IMVI melanoma 81%

Nc1[nH]n2cc(-c3ccc(F)cc3)nc2c1N=Nc1ccc(S(N)(=O)=O)cc1
inactive: DU-145 prostate 70.2% | K-562 leukemia 90.1% | MALME-3M melanoma 58.4% | MDA-MB-231 breast 74.8% | RXF 393 renal 60.4% | SF-268 CNS 76.7% | SF-295 CNS 98.2% | SF-539 CNS 72.5% | UACC-257 melanoma 99.6% | M14 melanoma 64.6% | HCT-15 colon 60.4% | HT29 colon 83.6% | SNB-75 CNS 56.4% | U251 CNS 76.4% | PC-3 prostate 80.6% | SK-MEL-5 melanoma 76.9% | UACC-62 melanoma 71.4% | LOX IMVI melanoma 64.5% | SK-MEL-28 melanoma 84.8%

CN1C(=O)/C(=C/c2ccc(C(=O)Nc3ncc(Cc4cccc(Cl)c4)s3)cc2)SC1=S
inactive: DU-145 prostate 66.3% | K-562 leukemia 55.1% | MALME-3M melanoma 67.9% | MDA-MB-231 breast 77.4% | RXF 393 renal 64.4% | SF-268 CNS 61.7% | SF-295 CNS 31% | SF-539 CNS 67.5% | UACC-257 melanoma 79.8% | M14 melanoma 17% | HCT-15 colon 35.3% | HT29 colon 61.1% | SNB-75 CNS 73.6% | U251 CNS 65.2% | PC-3 prostate 73.3% | SK-MEL-5 melanoma 25.7% | UACC-62 melanoma 20.4% | LOX IMVI melanoma 22.7% | SK-MEL-28 melanoma 63.4%

CCC1S/C(=N\N=C(\C)c2cc3cc(Cl)ccc3o2)N(c2ccccc2)C1=O (stereo not drawn)
inactive: DU-145 prostate 131% | K-562 leukemia 92.2% | MDA-MB-231 breast 89.4% | RXF 393 renal 131% | SF-268 CNS 108% | SF-295 CNS 103% | SF-539 CNS 122% | UACC-257 melanoma 154% | M14 melanoma 61.5% | HCT-15 colon 107% | HT29 colon 111% | SNB-75 CNS 110% | SNB-19 CNS 101% | U251 CNS 99% | PC-3 prostate 84.6% | UACC-62 melanoma 88.9% | LOX IMVI melanoma 85.4% | SK-MEL-28 melanoma 111%
active: MALME-3M melanoma -3.03%

O=C(Cn1nnc2ccccc21)N/N=C/c1c[nH]c2ccccc12
inactive: DU-145 prostate 81% | K-562 leukemia 15.2% | MALME-3M melanoma 61% | MDA-MB-231 breast 52% | RXF 393 renal 66.5% | SF-268 CNS 57.5% | SF-295 CNS 44.3% | SF-539 CNS 51.9% | UACC-257 melanoma 65.3% | M14 melanoma 19.7% | HCT-15 colon 33.3% | HT29 colon 13.1% | SNB-75 CNS 33.5% | U251 CNS 39.5% | PC-3 prostate 61.7% | SK-MEL-5 melanoma 28.4% | UACC-62 melanoma 23% | LOX IMVI melanoma 46.1% | SK-MEL-28 melanoma 72.5%

CCOC(=O)c1ccccc1-c1c2ccc(=[N+](C)C)cc-2oc2cc(N(C)C)ccc12
active: SF-295 CNS -26.9% | SF-539 CNS -5.48% | UACC-257 melanoma 5.13% | HT29 colon -0.175% | SNB-75 CNS 7.68% | PC-3 prostate 5.32% | SK-MEL-5 melanoma -68.1% | UACC-62 melanoma 9.47%
inactive: DU-145 prostate 25.3% | K-562 leukemia 10.2% | MALME-3M melanoma 28.2% | MDA-MB-231 breast 11.7% | RXF 393 renal 18.4% | SF-268 CNS 20.8% | M14 melanoma 13.5% | HCT-15 colon 70.2% | U251 CNS 14.6% | LOX IMVI melanoma 94.6% | SK-MEL-28 melanoma 32%
